# Test results published in PubChem BioAssay AID875 (National Center for Advancing Translational Sciences (NCATS), 2007).
# The campaign covered roughly 75,000 compounds. About 35 (0.05%) were called active. Where a call stands in place of a potency, no number is given. The sample holds actives, similar compounds and a random draw of the others, so the mix is not that of the screen. Unmarked numbers belong to inactive results. The call rests on the fitted dose curve; in most records, active means well fitted inhibition curve with a large enough effect; inconclusive means small, poorly fitted or top-dose-only effect; inactive means no such curve, though single readings can be large or run the other way.
# Molecular target: Breast cancer type 1 susceptibility protein (Homo sapiens) (UniProt P38398)
# Sequence (P38398 whole entry, looked up): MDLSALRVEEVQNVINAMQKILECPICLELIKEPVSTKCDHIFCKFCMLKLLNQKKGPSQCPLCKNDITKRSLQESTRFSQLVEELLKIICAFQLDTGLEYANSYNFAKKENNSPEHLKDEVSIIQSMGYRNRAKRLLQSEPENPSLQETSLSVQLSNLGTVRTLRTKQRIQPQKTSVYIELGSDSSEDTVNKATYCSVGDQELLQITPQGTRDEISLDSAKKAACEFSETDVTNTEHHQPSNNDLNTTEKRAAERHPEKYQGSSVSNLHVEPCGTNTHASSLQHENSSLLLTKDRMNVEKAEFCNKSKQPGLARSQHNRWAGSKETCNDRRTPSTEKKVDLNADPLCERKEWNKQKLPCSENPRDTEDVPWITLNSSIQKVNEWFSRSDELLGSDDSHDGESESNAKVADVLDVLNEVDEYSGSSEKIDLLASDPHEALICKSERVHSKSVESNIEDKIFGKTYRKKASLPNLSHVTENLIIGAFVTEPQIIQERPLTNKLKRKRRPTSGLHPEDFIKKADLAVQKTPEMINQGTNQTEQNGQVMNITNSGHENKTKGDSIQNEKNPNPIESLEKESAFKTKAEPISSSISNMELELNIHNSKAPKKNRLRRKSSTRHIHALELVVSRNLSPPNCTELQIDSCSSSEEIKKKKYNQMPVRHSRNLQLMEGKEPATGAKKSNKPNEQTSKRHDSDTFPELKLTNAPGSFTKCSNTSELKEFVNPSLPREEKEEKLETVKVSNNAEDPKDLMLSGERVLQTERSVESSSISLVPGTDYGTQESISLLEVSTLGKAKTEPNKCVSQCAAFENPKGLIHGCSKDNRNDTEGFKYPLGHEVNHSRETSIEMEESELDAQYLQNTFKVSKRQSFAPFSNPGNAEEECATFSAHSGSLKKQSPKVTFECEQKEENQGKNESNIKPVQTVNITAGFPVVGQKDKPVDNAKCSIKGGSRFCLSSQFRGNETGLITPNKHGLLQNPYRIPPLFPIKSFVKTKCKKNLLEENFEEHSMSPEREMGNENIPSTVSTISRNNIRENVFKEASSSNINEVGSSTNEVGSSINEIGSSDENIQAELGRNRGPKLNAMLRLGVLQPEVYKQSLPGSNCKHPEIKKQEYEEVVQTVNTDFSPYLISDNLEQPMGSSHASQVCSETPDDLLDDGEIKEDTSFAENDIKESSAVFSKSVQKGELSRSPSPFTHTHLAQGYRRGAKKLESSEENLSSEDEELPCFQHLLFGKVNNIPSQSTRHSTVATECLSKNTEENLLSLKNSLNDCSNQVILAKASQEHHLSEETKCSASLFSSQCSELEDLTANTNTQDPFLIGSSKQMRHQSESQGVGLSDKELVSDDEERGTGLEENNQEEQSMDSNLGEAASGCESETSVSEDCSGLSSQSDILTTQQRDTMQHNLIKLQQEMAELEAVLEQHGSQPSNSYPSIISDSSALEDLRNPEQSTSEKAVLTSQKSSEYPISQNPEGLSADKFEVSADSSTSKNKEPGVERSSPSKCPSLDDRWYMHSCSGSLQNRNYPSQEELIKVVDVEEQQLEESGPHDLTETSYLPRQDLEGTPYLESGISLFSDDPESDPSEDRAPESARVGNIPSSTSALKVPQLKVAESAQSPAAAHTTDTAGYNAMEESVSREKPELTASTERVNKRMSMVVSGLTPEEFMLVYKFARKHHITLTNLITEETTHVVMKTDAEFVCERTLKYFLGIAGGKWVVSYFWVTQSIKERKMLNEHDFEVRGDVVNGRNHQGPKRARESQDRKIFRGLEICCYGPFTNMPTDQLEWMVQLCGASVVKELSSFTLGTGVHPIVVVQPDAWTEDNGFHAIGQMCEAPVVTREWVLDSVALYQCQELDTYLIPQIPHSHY
# Assay: qHTS Assay for Inhibitors of BRCT-Phosphoprotein Interaction (Green Fluorophore)
# Conditions: BRCA1 BRCT-phosphopeptide binding, green fluorescence polarization; series mostly up to 76.9 µM
# Description: NIH Molecular Libraries Screening Centers Network [MLSCN]
# NIH Chemical Genomics Center [NCGC]
# PI Name: Natarajan, Amarnath; University of Texas
# A complex of BRCT (C-terminal portion of BRCA1, MW ~35 kDa, His-tagged) and fluorescently labeled pBACH1 phosphorylated 10 aa peptide fragment of BACH1, a helicase implicated in DNA repair, is incubated with library members. Inhibitors of BRCT-pBACH1 binding are detected by a decrease in the fluorescence polarization (FP) of the fluorophore. In order to minimize the effect of fluorescence artifacts and to increase the overall robustness of the screen, the compound library members were incubated in separate reactions with fluorescein labeled probe-protein complexes. Protein and labeled probes were supplied by Dr. Amarnath Natarajan, Department of Pharmacology and Toxicology, University of Texas Medical Branch Galveston, TX.
# Assay Buffer: 16mM Na2HPO4, 4 mM NaH2PO4, 150 mM NaCl, 1 mM EDTA, 1 mM DTT, 0.02% NaN3, and 0.01% Tween 20 at pH 7.3.
# 100 nM labeled decapeptide/250 nM protein in columns 1, 2, 5 - 48. Titration of unlabeled decapeptide control (from 10 mM, then 1:2 dilution in duplicate) pin-transferred to column 2, rows 1 to 16. Column 1 is neutral.
# Three uL of reagents were dispensed to 1536-well Greiner black solid-bottom plates. Compounds and controls (23 nL) were transferred
# via Kalypsys PinTool. The plates were incubated for 12 min at room temperature, and then read on ViewLux (Perkin-Elmer) High throughput CCD imager using FITC for the fluorescein-labeled decapeptide probe polarization filter sets. During dispense, reagent bottles were kept submerged into 4 deg C water bath and all liquid lines were covered with aluminum foil to minimize probe and protein degradation. All screening operations were performed on a Kalypsys robotic system (Kalypsys, Inc., San Diego, CA) containing one RX-130 and two RX-90 anthropomorphic robotic arms. The timing and order of assay plates passing through the screening system were adjusted such that each compound library plate was assayed against the fluorescein- and rhodamine-labeled assay systems at immediately adjacent time points.
# Potency means the concentration at half of the fitted maximal effect.
Compound,"activity change, negative = inhibition",Potency
O=C(O)C1CCN1C1CCCCC1 (stereo unspecified),inactive,
CN1CCCC1CCO[C@@](C)(c1ccccc1)c1ccc(Cl)cc1 (stereo partly specified),-4.61% [at 3.08 µM],
CC(=O)c1ccc(-n2nnnc2SCC(=O)N2CCN(C(=O)c3ccco3)CC2)cc1,inactive,
CC(C)n1c(C(O)c2ccccc2)nc2ccccc21 (stereo unspecified),inactive,
CCCN1[C@H](C(=O)OC)C[C@@]2(O)[C@@H](O)[C@@H](O)[C@@H](O)C[C@@H]12,inactive,
CCCOc1ccc(C2C(C(=O)c3ccc(C)o3)=C(O)C(=O)N2CCCn2ccnc2)cc1 (stereo unspecified),inactive,
O=C(Nc1ccccc1N1CCCCC1)c1ccc2nccnc2c1,inactive,
COc1ccccc1CNC(=O)C1CCN(S(C)(=O)=O)CC1,inactive,
O=C(NC1CCCC1)c1ccc(Br)s1,inactive,
c1ccc2c(CNn3cnnc3)cccc2c1,inactive,
Cc1ccc(S(=O)(=O)N2CCC(C(=O)N[C@@H](C)C(=O)NCCc3ccccc3)CC2)cc1,inactive,
C/C(=C\C(=O)c1ccccc1)Nc1cccc(O)c1,inactive,
Cn1c(=O)n(C)c2cc(CNc3ccc(N4CCOCC4)c(C(=O)O)c3)ccc21,inactive,
Cc1ccc(S(=O)(=O)c2c(N)n(C)c3nc4ccccc4nc23)cc1,inactive,
O=C(NCCSc1ccccc1)c1ccco1,inactive,
CCCCOc1ccc(-c2nnc(-c3ccco3)o2)cc1,inactive,
COCc1[nH]nc2c1C(C1C=CCCC1)C(C#N)=C(N)O2 (stereo unspecified),inactive,
COC(=O)c1ccc(CN(c2ccccc2OC)S(=O)(=O)c2cccs2)o1,inactive,
O=C(CN1CCN(C(=O)c2ccco2)CC1)Nc1ccc(Cl)c(C(F)(F)F)c1,inactive,
Cc1cn(COC/C=C/c2ccccc2)c(=O)[nH]c1=O,inactive,
Cc1sc2c(c1C)c(=O)n(-c1ccccc1)c1nncn21,inactive,
OCCCN1c2ccccc2Nc2nnc(-c3ccccc3)cc21,inactive,
COC(=O)c1cc(NC(=O)CN2CCC(C(N)=O)(N3CCCCC3)CC2)cc(C(=O)OC)c1,inactive,
O=S(=O)(NCc1cccnc1)c1ccc(Br)s1,inactive,
N#CCC(=O)NC(=O)NCC1CC1,inactive,
O=C(C(Cc1ccccc1)n1cccc1)N1CCN(C2CCCCC2)CC1 (stereo unspecified),inactive,

Compound,"activity change, negative = inhibition",Potency
Cc1cc2nc3c(=O)[nH]c(=O)nc-3n(C[C@H](O)[C@H](O)[C@H](O)CO)c2cc1C,,7.94 µM (active)
O=C1c2ccccc2S(=O)(=O)N1CC(O)Cn1c2ccccc2c2ccccc21 (stereo unspecified),inactive,
CN(CCOc1ccc(CC2SC(=O)NC2=O)cc1)c1ccccn1 (stereo unspecified),-0.73% [at 3.08 µM],
COc1ccc(-c2oc3cc(OC)ccc3c2C(=O)c2ccc(C#N)cc2)cc1,inactive,
CCS(=O)(=O)N(C)[C@@H]1c2cc(C#N)ccc2OC(C)(C)[C@H]1O,inactive,
CCCCCCCCCc1ccc(OCCOCCOCCOCCOCCOCCOCCOCCOCCO)cc1,inactive,
Cc1ccc(C)c(NC(=O)C2CC(=O)N(C(C)C)C2)c1 (stereo unspecified),inactive,
Cc1cc(C(=O)Nc2c(C)n(C)n(-c3ccccc3)c2=O)cs1,inactive,
COc1cc(-c2nc(S(=O)(=O)c3ccc(Cl)cc3)c(N(C)C)o2)cc(OC)c1OC,inactive,
CCc1c(O)nc(SCC(=O)N2CCCCC2)n(-c2ccccc2C)c1=O,inactive,
Cc1nnc(NC2=NCCCCC2)o1,inactive,
CCOC(=O)C(C)Oc1cccc2c(=O)n(CC(=O)N3CCc4ccccc43)ccc12 (stereo unspecified),inactive,
CC(=O)OCC(=O)[C@@]1(O)CCC2C3CCC4=CC(=O)CC[C@@]4(C)[C@]3(F)C(O)C[C@]21C (stereo partly specified),-2.43% [at 3.08 µM],
CCOc1ccccc1N(CC(=O)NC1CCCCC1)C(=O)CCCC(=O)Nc1ccccn1,inactive,
CCn1c(CNC(=O)c2ccc(OC)c(OC)c2)nnc1SCC(=O)Nc1ccccc1,inactive,
CC1CN(C(=O)CN2C(=O)NC(C)(c3ccccc3)C2=O)CC(C)O1 (stereo unspecified),inactive,
CCOC(=O)CN1C(=O)C(O)(CC(=O)c2ccccn2)c2ccccc21 (stereo unspecified),inactive,
CN(C)/C=N/c1cc(=O)n(C)c(=O)n1CC1CC1,inactive,
CO[C@H]1COC(=O)[C@@H](C)NC(=O)C/C=C\[C@@H](C)[C@H](OC)COC(=O)C/C=C\[C@@H]1C,-2.28% [at 15.4 µM],
O=C(NCC12CC3CC(C1)CC(CNC(=O)N1CCCC1)(C3)C2)N1CCCC1,inactive,
O=C(CSc1nnc(-c2cccnc2)n1Cc1ccco1)c1ccc(Cl)c(Cl)c1,inactive,
CCOC(=O)N1CCN(C(=O)C2CC(c3ccc(F)cc3)=NO2)CC1 (stereo unspecified),inactive,
COc1ccc(OC)c(C(=O)c2ccc(C(=O)O)cc2)c1,inactive,
Nc1nnc(C2CCCC2)s1,inactive,
O=C1OC(C(O)CO)C(O)=C1O (stereo unspecified),-0.826% [at 3.08 µM],
CCN(CC)CCNC(=O)Cn1cnc2sc(C)c(S(=O)(=O)N3CCOCC3)c2c1=O,inactive,

Compound,"activity change, negative = inhibition",Potency
CC(=O)Nc1ccc(S(=O)(=O)N2CCSCC2)cc1,inactive,
CCCOC(=O)Cc1c(O)c2ccccc2[nH]c1=O,inactive,
COC1C[C@@H](O[C@@H]2C(C)C(=O)OC(C)C(C)C(O)C(C)C(=O)[C@@]3(CO3)CC(C)C(OC3OC(C)CC(N(C)C)C3O)C2C)OC(C)[C@@H]1O (stereo partly specified),-1.55% [at 3.08 µM],
COC(=O)[C@@H]1C[C@@]2(O)[C@H](O)[C@H](O)[C@H](O)C[C@H]2N1CC1CCCCC1,inactive,
C=CCn1c(COc2ccccc2C)nnc1SCC(=O)O,inactive,
CN(C)CCOC(=O)C(c1ccccc1)C1(O)CCCC1 (stereo unspecified),-1.8% [at 3.08 µM],
CN(C)CCNC(=O)C(C(=O)c1ccccc1)n1ccccc1=O (stereo unspecified),inactive,
COc1cccc([C@H]2Oc3ccc(OC)cc3/C(=N\OCC[C@@H]3C=C[C@H](OC(C)=O)[C@H](COC(C)=O)O3)[C@@H]2O)c1,1.43% [at 15.4 µM],
CC1(C)Cc2cccc(OCC(=O)Nc3nccs3)c2O1,inactive,
Cc1ccc(NC(=O)CN2CCC3(O)CCCCC3C2c2ccc3c(c2)OCO3)c(C)c1 (stereo unspecified),inactive,
Cn1cccc1C(=O)N1CCC[C@@]2(CCN(Cc3nccs3)C2)C1,inactive,
C=CCSc1nc2c(c(=O)[nH]1)C(C(C)C)C(C#N)=C(N)O2 (stereo unspecified),inactive,
COC(=O)c1ccc(C23CC4(C2)[C@H](CN(Cc2cccnc2)[C@@H]4c2ccccc2)C3c2ccc(Cl)nc2)cc1 (stereo partly specified),inactive,
CCCCCOC(=O)NCCOC(=O)Nc1ccc(C(=O)OCC)cc1,inactive,
O=P(c1ccc2c(c1)OCCO2)(N1CCOCC1)N1CCOCC1,inactive,
CCn1ncc(Br)c1C(=O)Nc1cc(C)ccc1F,inactive,
CCCC(=O)N1c2ccc(-c3csc(N)n3)cc2CC1C (stereo unspecified),inactive,
O=C(CCC(=O)N1CCN(S(=O)(=O)c2ccccc2)CC1)NC1CCCc2ccccc21 (stereo unspecified),inactive,
COc1ncc2nc(-c3ccc(Cl)cc3)c(=O)n(-c3ccccc3)c2n1,inactive,
N#Cc1c(NC(=O)CSc2nc3ccccc3c(=O)n2Cc2ccco2)sc2c1CCCC2,inactive,
CCOc1cc(S(=O)(=O)NCc2ccc3c(c2)OCO3)ccc1F,inactive,
CCOc1ccc(OCC)c(NC(=O)CN(C)S(=O)(=O)c2cccc3nsnc23)c1,inactive,
CCOc1ccc2[nH]c(=O)c(CN(Cc3nnnn3CCc3ccccc3)CC3CCCO3)cc2c1 (stereo unspecified),inactive,
CCCC(NC(=O)c1ccccc1)c1nc2ccccc2n1Cc1ccc(C(=O)OC)o1 (stereo unspecified),inactive,
COC(=O)[C@@H]1C[C@@]2(O)[C@H](O)[C@H](O)[C@H](O)C[C@H]2N1Cc1ccc(C)s1,inactive,
CCNS(=O)(=O)c1ccc(NC(=O)Nc2cccc(OC)c2)cc1,inactive,

Compound,"activity change, negative = inhibition",Potency
CCN(CC)S(=O)(=O)c1ccc2nc(CSc3nnnn3-c3ccc(O)cc3)[nH]c2c1,inactive,
O=C(Nc1ccc(S(=O)(=O)N2CCCC2)cc1Cl)C1=COCCO1,inactive,
CC(C(=O)Nc1ccccc1-c1ccccc1)N1CCOCC1 (stereo unspecified),inactive,
CCN(CC)C(=O)CSc1nnc(-c2cnccn2)n1-c1ccc(C)cc1,inactive,
Cc1ccc(C(=O)Nc2ccccc2C(=O)NC2CCCCC2)cc1S(=O)(=O)N1CCOCC1,inactive,
CCCOc1cccc(C(=O)Nc2nnn(CCC)n2)c1,inactive,
S=c1[nH]nc(SCc2ccccc2Cl)c2[nH]cnc12,-0.607% [at 15.4 µM],
CCNC(=O)CN(c1ccc(C)cc1)S(=O)(=O)c1ccc(SC)cc1,inactive,
O=C(Cn1nc(Cc2cccnc2)c2ccccc2c1=O)NCC1CCCO1 (stereo unspecified),inactive,
COc1ccc2c(=O)cc(-c3ccccc3)oc2c1O,inactive,
CN1CCc2nc(-c3ccccc3)c(-c3ccccc3)cc2C1,-0.939% [at 15.4 µM],
Cc1ccccc1OCC(=O)Nc1ccc(N2CCN(C(=O)C(C)C)CC2)c(Cl)c1,inactive,
Cc1ccc(N(C(=O)CC2NC(=O)NC2=O)C2(C(=O)NC3CCCC3)CCCCC2)cc1 (stereo unspecified),inactive,
Cc1ccc(C(c2nnnn2CS(=O)(=O)c2ccc(C)cc2)N2CCC(C(N)=O)CC2)cc1 (stereo unspecified),inactive,
CCOC(=O)c1cc2n(c1C)-c1ccccc1C2=O,inactive,
CCOc1ccc(Cn2nnc(C(=O)NCc3ccccc3)c2N)cc1,inactive,
Cc1cc(C)c(S(=O)(=O)NCCCN2CCOCC2)cc1Br,inactive,
C[C@H](CCC(=O)O)[C@H]1CC[C@@H]2[C@H]3CC[C@H]4C[C@H](O)CC[C@@]4(C)[C@@H]3CC[C@@]21C,-0.353% [at 15.4 µM],
CCNc1nc(NCC)nc(N(C)n2cnnc2)n1,inactive,
CC(=O)c1nc(N2C(=O)C3CC=C(C)CC3C2=O)sc1C (stereo unspecified),inactive,
CCC1CCCCN1C(=O)Nc1cccc(NC(=O)N2CCCCC2CC)c1 (stereo unspecified),inactive,
CC(C)C[C@H](NC(=O)NCCc1ccc(Cl)cc1)C(=O)O,inactive,
Cc1ccc(-c2noc(-c3ccccc3C(=O)NCC3CCCO3)n2)cc1 (stereo unspecified),inactive,
